High-throughput results deposited in PubChem by National Center for Advancing Translational Sciences (NCATS).
G9a inh – blocks human histone lysine methyltransferase G9a; G9a H3K9 monomethylation, AlphaScreen, 2 h; 350,000 tested, 8.8% active; Potency, µM (top dose mostly 102 µM), for the others: at the highest dose activity, negative = inhibition, actives largely listed as inhibitors; AID 504332; also: % is scaled to controls: 0 for no effect and ±100 for the full control effect; nearly all actives have a fitted effect of over 75% in size
Target sequence (Q96KQ7 913-1193 limits assumed): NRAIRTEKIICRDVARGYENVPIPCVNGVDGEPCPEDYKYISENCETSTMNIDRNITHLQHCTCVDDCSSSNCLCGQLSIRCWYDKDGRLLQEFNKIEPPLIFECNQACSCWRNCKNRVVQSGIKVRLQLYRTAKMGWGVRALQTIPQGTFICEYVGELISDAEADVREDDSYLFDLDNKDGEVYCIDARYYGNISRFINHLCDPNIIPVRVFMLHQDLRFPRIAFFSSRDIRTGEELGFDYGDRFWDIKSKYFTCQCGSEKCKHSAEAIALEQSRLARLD
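Chemiluminescent proximity detection of H3K9 monomethylation, read after 10 min bead incubation in the dark. Reaction: 20 nM G9a, 500 nM biotin-H3K9 peptide, 20 uM SAM cofactor, 2 h, room temperature, following 15 min enzyme-compound preincubation.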
Sfp PPTase inh – Sfp phosphopantetheinyl transferase inhibition; AID 1490; 310,000 tested, 3.5% active; Biochemical Sfp PPTase activity, qHTS; Potency, µM, inactives show largest response in the series, negative = inhibition, actives largely listed as inhibitors;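 also: the enzyme is Sfp with the accession as filed and its product quenches rhodamine fluorescence; 0% = enzyme reaction without inhibitor and -100% = no enzyme wells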
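With Hepes-Na pH 7.6 buffer containing 10 mM MgCl2, Sfp (15 nM) modified BHQ-2-YbbR (12.5 uM) using rhodamine-CoA (5 uM). Two reads 30 minutes apart at 525/598 nm yielded each well's rate.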
HP1b binding inh – HP1-beta chromodomain-methylated histone interaction inhibition; P83916; AID 540317; 390,000 tested, 0.56% active; Potency, µM (top dose mostly 114 µM), for the others: top-dose activity change, negative = inhibition, most hits filed as inhibitors; AlphaScreen HP1-beta / biotin-H3K9me3 peptide binding; also: nearly all actives have a fitted effect of over 70% in size
Target sequence (P83916 whole entry, looked up): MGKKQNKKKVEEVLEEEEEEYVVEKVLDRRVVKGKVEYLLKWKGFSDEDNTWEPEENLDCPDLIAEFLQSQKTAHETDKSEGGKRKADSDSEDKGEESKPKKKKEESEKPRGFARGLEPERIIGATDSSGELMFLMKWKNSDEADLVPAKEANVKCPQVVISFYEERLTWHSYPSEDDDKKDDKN
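HP1-beta protein (50 nM final) preincubated 30 min at room temperature with biotinylated H3(1-18)K9me3 peptide (50 nM) in PBS pH 7.4, 0.01% Tween-20, then compound added for 30 min. AlphaScreen streptavidin donor/nickel chelate acceptor beads (10 ug/mL final), 30 min dark, luminescence read.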
JMJD2A Tudor inh – JMJD2A Tudor domain (human) inhibition | 390,000 tested, 4.4% active | AlphaScreen JMJD2A-Tudor / H3K4me3 peptide binding | O75164 | Potency, µM (titrated, usually from 114 µM), inactives show at the highest dose activity change, negative = inhibition, usual class: inhibitors | AID 504339; also: % is scaled to controls: 0 for no effect and ±100 for the full control effect; nearly all actives have a fitted effect of over 50% in size
BAZ2B inh – inhibitors of human BAZ2B bromodomain; Q9UIF8; AlphaScreen BAZ2B-H3K14Ac peptide displacement; Potency, µM (highest dose often 114 µM), for the others: top-dose activity change, negative = inhibition, usual class: inhibitors; 360,000 tested, 4.4% active; also: % is scaled to controls: 0 for no effect and ±100 for the full control effect; nearly all actives have a fitted effect of over 60% in size
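Compounds, titrated to a top concentration of 110 uM, were incubated 30 min at room temperature with preformed BAZ2B/acetyl-K14 H3 peptide complex (50 nM each). Proximity signal was measured by AlphaScreen after 20 min with beads.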
An asterisk follows results filed as active; ? = inconclusive; · = not tested or not shown; [ ] = another dose, or the depositor's remark. Compounds with a hit are over-represented: about 12% of the library has one in this group of screens. Calls follow the shape of the dose curve; as a rule, active = well fitted curve in the direction sought with a large enough effect; inconclusive = small, poorly fitted or top-dose-only effect, or another doubt; inactive = no such curve, though single readings can be large; an effect the other way counts as inactive or inconclusive. Potency is read from the fitted curve at half-maximal effect.

SMILES | G9a inh | Sfp PPTase inh | HP1b binding inh | JMJD2A Tudor inh | BAZ2B inh
COc1ccc(NC(=S)NNS(=O)(=O)c2ccc3ccccc3c2)c(OC)c1 | · | 7% | ? | 25µM* | ?
COc1ccc(C(=O)Nc2c(O)ccc3ccccc23)cc1 | · | · | ? | 79µM* | ·
CCOc1ccc(NS(=O)(=O)c2ccc(C(=O)NCCN3CCOCC3)cc2)cc1 | -5%[0.501 µM] | · | 22% | -6% | 0%
Cc1ccc(NC(=O)Nc2cccc3ccccc23)cc1 | · | 8% | 25% | -5% | 19%
Cc1nnc2sc(-c3ccc(-c4ccc(Cl)c(C(F)(F)F)c4)o3)nn12 | 50µM* | -6% | 14% | ? | 9%
CC1CC(CC(=O)Nc2nc(-c3ccccc3)cs2)C(=O)O1 (configuration not stated) | -8% | 8% | 19% | -6% | -14%
CC(=O)Nc1ccc(S(=O)(=O)Nc2cccc(-c3csc(C)n3)c2)cc1 | 9%[0.501 µM] | -1% | 39% | -5% | -6%
CC12CCC(=O)N1C(C(=O)NCCc1ccc(S(N)(=O)=O)cc1)CS2 (configuration not stated) | · | -13% | 15% | -2% | ?
COc1cc(SSc2cc(OC)cc([N+](=O)[O-])c2N)c(N)c([N+](=O)[O-])c1 | 0.45µM* | 2.5µM* | ? | 1.4µM* | 8.9µM*
Cc1nc(C)c(-c2csc(Nc3ccc(S(N)(=O)=O)cc3)n2)s1 | ? | -10% | 35% | -15% | -16%
CC(=O)Nc1ccc(N/C(=N\S(=O)(=O)c2ccccc2)c2ccccc2)cc1 | 21% | 11% | 21% | -8% | -5%
C#CCCCO/N=C1/C[C@@H](O)[C@@H](O)[C@@H]2[C@@H]3C(=O)N(C(C)(C)C)C(=O)[C@H]3CC[C@@H]12 | · | -9% | · | · | ·
CCc1ccc(CNc2ccc3c(c2)ncn3C(C)(C)C)cc1 | 50µM* | 0% | ? | 63µM* | 45µM*
COc1cc2ncnc(NCc3ccccc3)c2cc1OC | 71µM* | -11% | 55% | -15%[11.4 µM] | 10%
COC(=O)CNc1ccc2c(c1)OCO2 | 8.9µM* | -19% | -21% | ? | -32%
Cn1cccc1/C=N/NC(=O)c1ccccn1 | 3.2µM* | 79µM* | -8% | ? | 35µM*
CCCC(=O)Nc1ccc(C(=O)NNC(=S)NC(=O)c2ccc(Br)o2)cc1 | 40µM* | 12% | ? | -4%[11.4 µM] | 5%
O=c1c2sc3ccccc3c2n(Cc2ccccc2F)c(=O)n1CCc1ccccc1 | 1%[59 µM] | · | 38% | -12% | -7%
COc1cccc(NC(=O)CCN2CCN(CCO)CC2)c1 | ? | · | 19% | 5% | 0%
CCc1nnc2n1N=C(c1ccc(OC)cc1)CS2 | -19%[59 µM] | 16% | 32% | -22% | -5%
CCOC(=O)C1CCCN(C(=O)c2ccc(C)c(NC(=O)C3=C(C)OCCS3)c2)C1 (configuration not stated) | 43% | 11% | 30% | -18% | -21%
Cn1c(=O)[nH]c(=O)c2c1nc(SCC(=O)O)n2Cc1ccccc1 | 22µM* | 18% | ? | 25µM* | 8%
OC1OC[C@H](O)[C@@H](O)[C@H]1O (some centres not stated) | · | 6% | · | · | ·
O=[S+]([O-])(c1c(F)cccc1F)N1CCN([S+](=O)([O-])c2csc3ccccc23)CC1 | · | · | · | -16% | ·
O=C1NNC(c2ccccc2)=N/C1=C\c1ccccc1Cl | · | 11% | 19% | -32% | -18%
SMILES | G9a inh | Sfp PPTase inh | HP1b binding inh | JMJD2A Tudor inh | BAZ2B inh
CC1=C(C(=O)c2ccccc2)C(c2cccc([N+](=O)[O-])c2)NC(=S)N1 (configuration not stated) | ? | 17% | 18% | ? | -27%
Cn1cccc1Cc1nnc(SCC(=O)Nc2ccccc2F)n1CCc1ccccc1 | 45µM* | -11% | -11% | ? | ?
O=C(CSc1nnc(-c2ccc(C(F)(F)F)cn2)o1)Nc1ccccc1Cl | 25% | 71µM* | 50% | 20µM* | 18µM*
Cc1ccc(CO/N=C\Cc2snc(Sc3ncc(C(F)(F)F)cc3Cl)c2C#N)cc1 | 11µM* | -13% | ? | ? | 35µM*
CCOc1ccc(CNC(=O)CCC(=O)N2CC(C)Sc3ccccc32)cc1 (configuration not stated) | -5%[59 µM] | · | 9% | -14% | -8%
CN1CCc2nc3sc(C(=O)Nc4ccccc4C(F)(F)F)c(N)c3cc2C1 | 13µM* | · | 14% | ? | ?
CCOC(=O)c1cnc2ccc(Cl)cc2c1Nc1ccc(N2CCOCC2)cc1 | 7.1µM* | · | ? | 35µM* | 14µM*
COc1ccc2oc(C(=O)NCCc3ccccc3)c(C)c2c1 | -10%[2.33 µM] | · | 27% | 9% | 8%
O=c1c2c(nc3c(-c4ccc(Cl)cc4)c[nH]n13)CCC2 | 56µM* | ? | ? | -5%[11.4 µM] | -1%
Cc1oc(-c2ccc(Cl)cc2)nc1CS(=O)CC(=O)NCCCN1CC(C)CC(C)C1 (configuration not stated) | 4% | 12% | 38% | -20% | -14%
CC(C)(C)c1cn(-c2ccc(F)cc2)c(=S)[nH]1 | 1.4µM* | ? | 23% | 25µM* | -7%
C/C(=N\Nc1ncc(Cl)cc1Cl)c1ccc2c(c1)OCO2 | 0% | 79µM* | 31% | -8% | -24%
Oc1ccc(N=C/C=C/c2cccc(Br)c2)cc1-c1nc2ccccc2s1 | 7.9µM* | ? | -15% | ? | ?
CCC(=O)NC(=S)Nc1ccc(NC(=O)c2ccc(C)c([N+](=O)[O-])c2)cc1 | 7.9µM* | -15% | 26% | -3% | -3%
CCOC(=O)c1c(NC(=O)COC(=O)CC(NC(C)=O)c2ccccc2)sc(C(=O)NC)c1C (configuration not stated) | -44%[0.501 µM] | · | 26% | -13% | -3%
Cc1ccc(CNC(=O)CCCn2c(=O)c3ccccc3n(CC(=O)C(C)(C)C)c2=O)cc1 | -1%[59 µM] | · | 5% | -15% | 0%
CCOC(=O)c1cc(C)[nH]c(=S)c1C#N | -1%[0.501 µM] | 40µM* | -14% | 6.3µM* | ?
CCCc1cc(=O)oc2c3c(c4c(c12)OC(C)(C)C=C4)OC(C)C(C)C3O (configuration not stated) | 11% | ? | 78% | -16% | -2%
